This is a sample that favours compounds with a hit; in the whole collection about 32% have one here.
CYP2C19 inhib – human CYP2C19 inhibition; P33261; CYP2C19 Supersomes, luciferin-H EGE luminescence, 30 min; hit rate 21% among 96,000; inhibition, % at 5 µM;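 active means CYP2C19 inhibition above a set limit at 5 µM in the primary screen, cut at about 50% in these data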
Target sequence (P33261 whole entry, looked up): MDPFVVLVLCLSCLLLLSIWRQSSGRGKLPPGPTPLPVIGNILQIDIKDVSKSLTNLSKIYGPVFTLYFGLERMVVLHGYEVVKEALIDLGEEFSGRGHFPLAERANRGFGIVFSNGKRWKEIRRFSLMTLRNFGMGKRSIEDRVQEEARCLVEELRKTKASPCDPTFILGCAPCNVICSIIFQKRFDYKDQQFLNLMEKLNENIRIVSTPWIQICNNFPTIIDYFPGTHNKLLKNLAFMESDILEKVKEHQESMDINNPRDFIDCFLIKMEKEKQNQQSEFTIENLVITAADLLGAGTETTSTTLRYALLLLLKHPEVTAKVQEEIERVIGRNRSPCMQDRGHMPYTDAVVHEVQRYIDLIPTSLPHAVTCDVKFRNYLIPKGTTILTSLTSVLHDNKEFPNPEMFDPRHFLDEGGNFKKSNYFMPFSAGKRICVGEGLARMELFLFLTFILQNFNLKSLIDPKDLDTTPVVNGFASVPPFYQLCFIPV
PostGolgi yeast – growth inhibition of a yeast mutant, post-Golgi transport screen. hit rate 0.9% among 98,000. post-Golgi transport phenotypic cell assay. inhibition, % at 10 µM. AID 739;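 further: yeast cells grown in 1536-well plates; yeast grown about 18 h at 30C before absorbance read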
CYP2C9 act – increases human cytochrome P450 2C9 activity; P11712; recombinant CYP2C9, luciferin-H conversion, luminescence; stronger effect = higher value; factor 1 = untreated enzyme, 0 = blocked; activation factor at 5 µM; hit rate 1.4% among 96,000; AID 1024;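 active means activation factor of 2 or more for CYP2C9 at a 5 µM dose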
PostGolgi ctrl – growth of the yeast control strain, post-Golgi counter-screen; efflux-deficient yeast background strain, growth absorbance A615, 16 h; inhibition, % at 10 µM; hit rate 5% among 98,000
CYP2C19 act – activators of human cytochrome P450 2C19 | recombinant CYP2C19, luciferin-H EGE luminescence; stronger effect = higher value; 0 = fully inhibited enzyme, 1 = untreated enzyme | activation factor at 5 µM | AID 1025 | 96,000 tested, under 10 active;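 active means activation factor of at least 2 at 5 µM in the primary screen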
CYP2C9 inhib – human CYP2C9 inhibition | P11712 | CYP2C9 Supersomes, luciferin-H conversion, luminescence | inhibition, % at 5 µM | hit rate 20% among 96,000;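 active means blocking of liver enzyme CYP2C9 beyond about 50% at 5 µM, limit read from the data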
Numbers stand for hits; i = inactive; nt = no result shown. Unless noted, no stated cut-off is given here; in the data, active means inhibition above about 30%; inactive means the rest.

SMILES | CYP2C19 inhib | PostGolgi yeast | CYP2C9 act | PostGolgi ctrl | CYP2C19 act | CYP2C9 inhib
O=C(CN(c1ccc(F)cc1)S(=O)(=O)c1ccccc1)NCc1ccco1 | 51 | i | i | i | i | 73
O=C1C(=O)N(CNc2ccccn2)c2ccccc21 | i | i | i | i | i | i
CCOC(=O)c1cc(-c2ccccc2)sc1NC(=O)c1ccc(OC)cc1 | i | i | i | i | i | i
CCc1ccccc1NC(=O)CCc1nc(-c2ccc(C)cc2)no1 | i | i | i | i | i | i
COc1ccc(S(=O)(=O)O/N=C2\CCSc3ccc(C)cc32)cc1 | 56 | i | i | i | i | i
CCCCn1nnnc1SCC(=O)Nc1ccc(N(C)C)cc1 | 53 | i | i | i | i | i
COc1ccc(CNc2oc(COc3ccccc3)nc2C#N)cc1 | 53 | i | i | i | i | 66
O=C(Nc1cc(Cl)cc(Cl)c1)c1cccc(OC(F)F)c1 | i | 59 | i | 33 | i | i
CC(C)(C)C(=O)CSc1nccc(=O)[nH]1 | i | i | i | i | i | i
Cc1cc(C(=O)CSc2nncs2)c(C)n1-c1ccc2c(c1)OCO2 | 86 | i | i | i | i | 53
O=C(NC(=S)N1CCN(c2c(Cl)cccc2[N+](=O)[O-])CC1)c1cccs1 | i | i | i | i | i | 78
Cc1cc(C(=O)CSc2nc3ccccc3c(=O)[nH]2)c(C)n1C | i | i | i | i | i | i
O=C(COc1ccc([N+](=O)[O-])cc1)Nc1ccc(C(=O)NCc2cccnc2)cc1 | i | i | i | i | i | i
CCC1CCCCN1c1nc(-c2cccc(OC)c2O)nc2ccccc12 (stereo unspecified) | i | i | i | 41 | i | 83
CCc1ccc(C(=O)COC(=O)c2cccs2)cc1 | i | i | i | i | i | i
COC(=O)Cn1c(CCS(=O)(=O)c2ccc(C)c(C)c2)nc2ccccc21 | 60.9 | i | i | i | i | i
Cc1cc(C)c(NC(=O)c2ccc(CN3CCc4ccccc4C3)cc2)c(C)c1 | i | i | i | i | i | i
COc1ccc(C2=NC(C(F)(F)F)(C(F)(F)F)c3c(n(C)c(=O)n(C)c3=O)N2)cc1 | i | 92.4 | i | i | i | i
O=[N+]([O-])/C(C(Cl)=C(Cl)Cl)=C(\Nc1ccc(F)cc1)n1cncn1 | i | i | i | i | i | i
Cc1nc(-c2coc3cc(O)c(C)cc3c2=O)cs1 | 68.0 | i | i | i | i | i
CCCCC1CC1C(=O)Nc1ccc(OC)c(OC)c1 (stereo unspecified) | 92 | i | i | 37 | i | 59
O=C(CSc1nnc(-c2ccccc2Cl)n1Cc1ccco1)Nc1ccc2c(c1)OCCO2 | 90 | i | i | i | i | 93
O=S(=O)(NCc1ccccc1)c1ccc(S(=O)(=O)N(Cc2cccs2)CC2CCCO2)cc1 (stereo unspecified) | i | i | i | i | i | i
COc1ccccc1NC(=O)Cn1cnc2c(oc3ccccc32)c1=O | i | i | i | i | i | i
CC(C)Sc1nc(N2CCOCC2)c2c(c1C#N)CC(C)(C)N(C)C2 | 64.4 | i | i | i | i | 96.8
SMILES | CYP2C19 inhib | PostGolgi yeast | CYP2C9 act | PostGolgi ctrl | CYP2C19 act | CYP2C9 inhib
Cc1cc(N2C3CCC2CC(O)(c2ccc(F)cc2)C3)nc(-c2ccccc2)n1 (stereo unspecified) | 93.7 | i | i | i | i | 100.0
CC(C)NC(=O)NC(=O)CSc1nnc(COc2ccccc2Cl)o1 | i | i | i | i | i | i
CCOc1ccc(S(=O)(=O)N2CCC(C(N)=O)CC2)c2ccccc12 | i | i | i | i | i | 59
CC(NC(=O)c1ccc(S(=O)(=O)N(C)C)cc1)c1ccccc1 (stereo unspecified) | i | i | i | i | i | 54
Cc1cccc2[nH]c3c(N4CCC5(CC4)OCCO5)ncnc3c12 | 50.8 | i | i | i | i | i
Cc1cccc2sc(NC(=O)CSCc3ccccc3)nc12 | i | i | i | i | i | i
NC(=O)CNC(=O)[C@@H]1CC2(CC(c3ccc(Cl)cc3)=NO2)CN1C(=O)c1ccc(Br)cc1 (stereo partly specified) | i | i | i | i | i | i
Cc1c(Br)c([N+](=O)[O-])nn1CC(=O)NCc1cccnc1 | 90 | i | i | i | i | 68
CCCCOc1ccccc1C(=O)NCCCC(=O)O | i | i | i | i | i | i
O=C(NCCCc1ccccc1)C1CC(=O)N(c2ccc3c(c2)OCCO3)C1 (stereo unspecified) | nt | i | nt | i | nt | nt
CCOC(=O)Cn1nnnc1CN(Cc1ccc(OC)cc1)Cc1cc2cc(C)ccc2[nH]c1=O | nt | i | nt | i | nt | nt
CCOC(=O)C1(CCC(C)C)CC(CSc2nc3ccccc3[nH]2)OC1=O (stereo unspecified) | i | i | i | i | i | 58
CS(=O)(=O)C1=C(O)C(=O)N(c2ccccc2)C1c1ccccc1 (stereo unspecified) | 51 | i | i | i | i | i
O=C(Nc1ccccc1-c1ccccc1)NC1CCN(CC(=O)N2CCOCC2)CC1 | i | i | i | i | i | i
Cc1cc(NO)nc(-c2ccc(Br)cc2)n1 | i | i | i | i | i | i
CC(C)(C)c1ccc(S(=O)(=O)N2CC(=O)Nc3ccccc32)cc1 | 81.9 | i | i | i | i | i
O=C(NC1CCCC1)C1CC(=O)N(CCc2ccccc2)C1 (stereo unspecified) | i | i | i | i | i | i
CC1CCN(S(=O)(=O)c2ccc(NC(=O)Cn3nnc(-c4ccccc4)n3)cc2)CC1 | i | i | i | i | i | 76
CCOC(=O)C(C)Sc1nnc(Cc2cc(=O)[nH]c(=O)[nH]2)n1-c1cccc(OC)c1 (stereo unspecified) | i | i | i | 32 | i | i
Cc1ccccc1OCCNc1cc(N2CCCCC2)ccc1[N+](=O)[O-] | 89.3 | i | i | i | i | 94.6
CCOC(=O)CC1=C(C(=O)OCC)C(c2cccnc2)C(C#N)=C(N)O1 (stereo unspecified) | 56 | i | i | i | i | i
Clc1ccc2c(c1)C(c1cccs1)=NNC(c1cccnc1)=N2 | i | i | i | i | i | 67.8
Nc1nc(SCC(=O)NCc2ccccc2)n[nH]1 | i | i | i | i | i | i
Cc1nnc(NC(=O)CSc2ncnc3c2cnn3-c2ccccc2C)s1 | i | i | i | i | i | i
C=CCSc1nnc(CSc2nc3sc4c(c3c(=O)[nH]2)CCCC4)n1-c1ccccc1 | i | i | i | i | i | 67.2
SMILES | CYP2C19 inhib | PostGolgi yeast | CYP2C9 act | PostGolgi ctrl | CYP2C19 act | CYP2C9 inhib
CC1(C)Cc2noc(N)c2C(C)(C)N1O | nt | i | nt | i | nt | nt
COC(=O)c1c(-c2ccc(Br)cc2)csc1NC(=O)Cc1ccc(OC)c(OC)c1 | i | i | i | i | i | 63
O=C(NCc1cccs1)C1CCC(CNS(=O)(=O)c2cccs2)CC1 (stereo unspecified) | i | i | i | i | i | i
COc1ccc2oc(=O)c(NC(=O)C3CCCCC3)cc2c1 | i | i | i | i | i | i
COc1ccc(C2C(C#N)=C3NC(=O)c4c(sc5c4CCCCC5)N3C3=C2C(=O)CC(C)(C)C3)cc1 (stereo unspecified) | i | i | i | 36 | i | i
Cc1cc(C)c2cc3c(N)c(C(=O)N4CCc5ccccc5C4)sc3nc2c1 | i | i | i | i | i | i
CN(Cc1ccccc1)C(=O)c1ccc2c(c1)OCCO2 | 84 | i | i | i | i | i
O=C(c1ccsc1)N1CCN(C(=O)c2cccs2)CC1 | 95 | i | i | i | i | 67
